“And” between values parts separate entries of the source, which are not always exact repeats. Equal entries are not always repeated. More than one record can exist for a structure, and the calls need not agree. The source made the active and inactive calls. Rule for the calls: active = hit-call score of the fitted dose curve at least 0.9, where 1 is the maximum; inactive = score below 0.9.
Legend:
[1] = read-out: CD69, CD69 (gene 969); experiment: BSK_IMphg_CD69: BioMAP Diversity Plus: IMphg Assay for CD69 Biomarker Activity (AID 2284257); settings: primary human endothelial cells with macrophages
How it was run: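 Readout is ELISA for CD69 in primary human venular endothelial cell/macrophage co-culture, taken at 24 h post-dosing. SRB staining of parallel cultures gauged overt cytotoxicity; signal increase versus DMSO defined activity.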

[2] = read-out: Eotaxin 3, CCL26 (gene 10344); experiment: BSK_BF4T_Eotaxin3: BioMAP Diversity Plus: BF4T Assay for Eotaxin 3 Biomarker Activity (AID 2284258); settings: primary human bronchial epithelial cells with fibroblasts
How it was run: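 ELISA measurement of Eotaxin-3 after 24 h chemical exposure in a bronchial epithelial/dermal fibroblast co-culture, with DMSO as baseline. Parallel SRB staining (0.1% SRB after 10% TCA fixation, 560 nm) flagged overt cytotoxicity.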

[3] = read-out: Monocyte Chemoattractant Protein-1 (MCP1), CCL2 (gene 6347); experiment: BSK_BF4T_MCP1: BioMAP Diversity Plus: BF4T Assay for Monocyte Chemoattractant Protein-1 (MCP1) Biomarker Activity (AID 2284259); settings: primary human bronchial epithelial cells with fibroblasts
How it was run: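 MCP-1 ELISA readout taken 24 h after dosing in the BF4T system (bronchial epithelial cells plus dermal fibroblasts). Parallel SRB total-protein staining flagged cytotoxicity; DMSO served as baseline, positive fitting direction.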

[4] = read-out: Intercellular Adhesion Molecule 1 (ICAM1), ICAM1 (gene 3383); experiment: BSK_BF4T_ICAM1: BioMAP Diversity Plus: BF4T Assay for Intercellular Adhesion Molecule 1 (ICAM1) Biomarker Activity (AID 2284260); settings: primary human bronchial epithelial cells with fibroblasts
How it was run: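 ICAM-1 levels measured by ELISA after 24 h chemical treatment of bronchial epithelial cell/dermal fibroblast co-cultures, read against DMSO baseline. Overt cytotoxicity checked in parallel cultures by sulforhodamine B staining.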

[5] = read-out: Interleukin-8 (IL8), CXCL8 (gene 3576); experiment: BSK_MyoF_IL8: BioMAP Diversity Plus: MyoF Assay for Interleukin-8 (IL8) Biomarker Activity (AID 2284261); settings: primary human lung fibroblasts
How it was run: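 Human lung fibroblast (MyoF system) cultures dosed for 24 h, then IL-8 measured by ELISA. Response taken relative to DMSO; parallel SRB total-protein staining for cytotoxicity.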

[6] = read-out: CD90, THY1 (gene 7070); experiment: BSK_BF4T_CD90: BioMAP Diversity Plus: BF4T Assay for CD90 Biomarker Activity (AID 2284262); settings: primary human bronchial epithelial cells with fibroblasts
How it was run: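 CD90 levels by ELISA after 24 h treatment of human bronchial epithelial cell/dermal fibroblast cultures, analysed versus DMSO. Overt cytotoxicity checked in parallel cultures by sulforhodamine B staining.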

[7] = read-out: Matrix Metallopeptidase 1 (MMP1), MMP1 (gene 4312); experiment: BSK_MyoF_MMP1: BioMAP Diversity Plus: MyoF Assay for Matrix Metallopeptidase 1 (MMP1) Biomarker Activity (AID 2284268); settings: primary human lung fibroblasts
How it was run: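 Human lung fibroblast primary cells; MMP1 measured by ELISA 24 h after dosing, fitted in the positive direction relative to DMSO. Parallel SRB staining (0.1%, after 10% TCA fixation, 560 nm) assesses overt cytotoxicity.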

[8] = read-out: TIMP metallopeptidase inhibitor 1 (TIMP1), TIMP1 (gene 7076); experiment: BSK_MyoF_TIMP1: BioMAP Diversity Plus: MyoF Assay for TIMP metallopeptidase inhibitor 1 (TIMP1) Biomarker Activity (AID 2284269); settings: primary human lung fibroblasts
How it was run: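 Fibroblasts from human lung are dosed with chemical, cultured 24 h, and assayed for TIMP-1 by ELISA. Increases over the DMSO baseline are scored, with SRB total-protein staining run in parallel for cytotoxicity.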

[9] = read-out: Matrix Metallopeptidase 1 (MMP1), MMP1 (gene 4312); experiment: BSK_BF4T_MMP1: BioMAP Diversity Plus: BF4T Assay for Matrix Metallopeptidase 1 (MMP1) Biomarker Activity (AID 2284270); settings: primary human bronchial epithelial cells with fibroblasts
How it was run: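 MMP-1 quantified by ELISA in primary human bronchial epithelial/dermal fibroblast co-cultures, 24 hours post-dosing, with DMSO as baseline; parallel sulforhodamine B staining (560 nm) tracks overt cytotoxicity.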

[10] = read-out: Plasminogen Activator Inhibitor-1 (PAI1), SERPINE1 (gene 5054); experiment: BSK_BF4T_PAI1: BioMAP Diversity Plus: BF4T Assay for Plasminogen Activator Inhibitor-1 (PAI1) Biomarker Activity (AID 2284273); settings: primary human bronchial epithelial cells with fibroblasts
How it was run: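 PAI-1 levels quantified by ELISA 24 h post-dosing in bronchial epithelial cell plus dermal fibroblast cultures. Signal gain referenced to DMSO baseline. Sulforhodamine B total-protein staining of parallel wells checked cytotoxicity.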

[11] = BSK_BF4T_SRB: Viability Assessment in the BioMAP Diversity Plus: BF4T Assay (AID 2284274); settings: primary human bronchial epithelial cells with fibroblasts
How it was run: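 Cytotoxicity measured as total protein: cells fixed with 10% TCA, stained with 0.1% SRB, read at 560 nm. Bronchial epithelial/dermal fibroblast co-culture, 24 h after dosing, with positive-direction fitting relative to DMSO.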

[12] = read-out: Matrix Metallopeptidase 9 (MMP9), MMP9 (gene 4318); experiment: BSK_BF4T_MMP9: BioMAP Diversity Plus: BF4T Assay for Matrix Metallopeptidase 9 (MMP9) Biomarker Activity (AID 2284276); settings: primary human bronchial epithelial cells with fibroblasts
How it was run: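 MMP-9 levels were measured by ELISA after 24 h exposure of bronchial epithelial cell/dermal fibroblast co-cultures, with DMSO as baseline. Parallel cultures were stained with 0.1% SRB after TCA fixation, read at 560 nm, to flag overt cytotoxicity.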

[13] = read-out: Interleukin-8 (IL8), CXCL8 (gene 3576); experiment: BSK_IMphg_IL8: BioMAP Diversity Plus: IMphg Assay for Interleukin-8 (IL8) Biomarker Activity (AID 2284277); settings: primary human endothelial cells with macrophages
How it was run: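 IL-8 levels were measured by ELISA 24 h after dosing in primary human venular endothelial cell–macrophage cultures, referenced to DMSO; parallel SRB staining monitored overt cytotoxicity.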

[14] = read-out: Intercellular Adhesion Molecule 1 (ICAM1), ICAM1 (gene 3383); experiment: BSK_BE3C_ICAM1: BioMAP Diversity Plus: BE3C Assay for Intercellular Adhesion Molecule 1 (ICAM1) Biomarker Activity (AID 2284278); settings: primary human bronchial epithelial cells
How it was run: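 ELISA read-out of ICAM-1 on human lung bronchial epithelial primary cells, 24 h post-dosing; positive-direction curve fit, DMSO = baseline. SRB total-protein staining of parallel cultures flagged overt cytotoxicity.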

[15] = read-out: Interleukin-8 (IL8), CXCL8 (gene 3576); experiment: BSK_BE3C_IL8: BioMAP Diversity Plus: BE3C Assay for Interleukin-8 (IL8) Biomarker Activity (AID 2284280); settings: primary human bronchial epithelial cells
How it was run: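 Measured at 24 h after treatment, IL-8 from human primary bronchial epithelial cells is determined by ELISA, and the response is modelled as increasing relative to DMSO negative control.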

[16] = read-out: Epidermal growth factor receptor (EGFR), EGFR (gene 1956); experiment: BSK_BE3C_EGFR: BioMAP Diversity Plus: BE3C Assay for Epidermal growth factor receptor (EGFR) Biomarker Activity (AID 2284281); settings: primary human bronchial epithelial cells
How it was run: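 Measured 24 h after dosing in primary human bronchial epithelial cultures, EGFR was read by ELISA; gain of signal over DMSO control defined activity.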

[17] = read-out: Matrix Metallopeptidase 9 (MMP9), MMP9 (gene 4318); experiment: BSK_BE3C_MMP9: BioMAP Diversity Plus: BE3C Assay for Matrix Metallopeptidase 9 (MMP9) Biomarker Activity (AID 2284283); settings: primary human bronchial epithelial cells
How it was run: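 Human primary bronchial epithelial cells exposed 24 h to compound. MMP9 quantified by ELISA. SRB total-protein staining of parallel cultures assesses cytotoxicity. Positive-direction fit relative to DMSO.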

[18] = read-out: Plasminogen activator inhibitor-1 (PAI1), SERPINE1 (gene 5054); experiment: BSK_CASM3C_PAI1: BioMAP Diversity Plus: CASM3C Assay for Plasminogen activator inhibitor-1 (PAI1) Biomarker Activity (AID 2284284); settings: primary human coronary artery smooth muscle cells
[19] = read-out: Monocyte Chemoattractant Protein-1 (MCP1), CCL2 (gene 6347); experiment: BSK_hDFCGF_MCP1: BioMAP Diversity Plus: hDFCGF Assay for Monocyte Chemoattractant Protein-1 (MCP1) Biomarker Activity (AID 2284285); settings: primary human foreskin fibroblasts
How it was run: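 MCP-1 ELISA readout was taken 24 hours after dosing primary human dermal fibroblasts in the hDFCGF system, with DMSO as baseline. Parallel sulforhodamine B staining of total protein tracked overt cytotoxicity.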

[20] = read-out: Vascular cell adhesion molecule 1 (VCAM1), VCAM1 (gene 7412); experiment: BSK_IMphg_VCAM1: BioMAP Diversity Plus: IMphg Assay for Vascular cell adhesion molecule 1 (VCAM1) Biomarker Activity (AID 2284286); settings: primary human endothelial cells with macrophages
How it was run: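 ELISA read-out of VCAM-1 on venular endothelial cell/macrophage co-cultures at 24 h post-treatment, with DMSO as baseline and positive-direction fitting. Parallel sulforhodamine B total-protein staining (560 nm) served as the overt cytotoxicity measure.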

Measured: AC50

O=C(O)C(F)(F)OC(F)(F)C(F)(F)OC(F)(F)C(F)(F)OC(F)(F)C(F)(F)C(F)(F)C(F)(F)F
inactive: [3] | [6] | [7] | [9] | [11] | [16] | [18]
active: [1] 40.2 µM and 24.2 µM | [2] 7.32 µM and 7.02 µM | [3] 7.5 µM | [4] 8.19 µM and 7.58 µM | [5] 46.8 µM and 44.5 µM | [6] 14.6 µM | [8] 8.18 µM and 8.09 µM | [10] 19.1 µM and 16.2 µM | [12] 11.2 µM and 8.88 µM | [13] 54.2 µM and 7.06 µM | [14] 6.39 µM and 5.8 µM | [15] 6.28 µM and 6.03 µM | [17] 5.94 µM and 4.69 µM | [19] 8.5 µM and 8.66 µM | [20] 51.8 µM and 48.8 µM

CC1=NN(c2ccccc2)C(=O)C1
inactive: [5] | [7] | [8]

Cc1ccc(C(=O)c2ccccc2)cc1
active: [7] 38.7 µM
inactive: [5] | [8]

O=P(O)(O)CCC(F)(F)C(F)(F)C(F)(F)C(F)(F)C(F)(F)C(F)(F)C(F)(F)C(F)(F)F
active: [2] 8.05 µM | [13] 40.1 µM
inactive: [1] | [2] | [3] | [4] | [5] | [6] | [7] | [8] | [9] | [10] | [11] | [12] | [13] | [14] | [15] | [16] | [17] | [18] | [19] | [20]

— PubChem BioAssay (EPA / NIEHS)
